# Measurements from PMC5540273 (PLoS ONE, 2017).
# Tested on: EGFR
# 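Also: kd values determined as follow-up on hits from a single-replicate KINOMEscan panel screen.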
row,SMILES,Kd
1,Cn1cncc1-c1ccc2ncnc(Nc3ccc(OCc4ccccc4)cc3)c2c1 [GW320571],49 nM
2,Cl.O=C(Nc1cccc(-c2nn3ncccc3c2-c2ccnc(Nc3cccnc3)n2)c1)c1c(F)cccc1F [GSK312879],38 nM
3,Cl.NC(=O)c1cccc(Nc2nccc(Nc3ccc(Oc4cccc(Cl)c4)c(Cl)c3)n2)c1 [GW659008],120 nM

# Tested on: T1, ERK4
# T1 construct: gene MAPK4
row,SMILES,Kd
1,CS(=O)(=O)c1ccc(-c2nc3n(c2-c2ccncc2)CCC3)cc1 [SKF-105942],> 10000 nM
2,Cc1cccc(-c2nc(C)cc(Nc3ccncc3)n2)n1 [GSK257997],> 10000 nM
3,O=C(Nc1n[nH]c2nc(-c3nccs3)c(Br)cc12)C1CCCC1 [SB-742609],> 10000 nM

# Tested on: FLT3
row,SMILES,Kd
1,Cc1ccc(NC(=O)Nc2cc(C(C)(C)C)nn2-c2ccccc2)cc1 [GSK1014915],26 nM
2,O=C(Nc1n[nH]c2nc(-c3nccs3)c(Br)cc12)C1CC1 [SB-742251],190 nM
3,Cn1ccc2ncnc(Oc3ccc(NC(=O)Nc4ccccc4)cc3)c21,33 nM

# Tested on: GAK
row,SMILES,Kd
1,Cc1ccc(-c2cc(-c3c[nH]nc3-c3ccccn3)ccn2)cc1 [GW684088],110 nM
2,Fc1cc(Cl)ccc1Nc1ccnc2cc(I)ccc12 [GW551191],340 nM
3,CSc1nn2c(=O)cc(N3CCOCC3)nc2n1Cc1cccc(C(F)(F)F)c1C [GSK2363608],> 10000 nM

# Tested on: GSK3A
row,SMILES,Kd
1,O=C(Nc1n[nH]c2nc(-c3nccs3)c(Br)cc12)C1CCCC1 [SB-742609],61 nM
2,O=C(Nc1n[nH]c2nc(-c3nccs3)c(Br)cc12)C1CC1 [SB-742251],290 nM
3,Cc1nnc(-c2ccc3occ(-c4ccc(S(C)=O)cc4)c3c2)[nH]1 (stereo not drawn),190 nM
